Reference: PubChem BioAssay (NCI)
About 79,000 compounds went through this panel and 15% of them were active in at least one assay; those are over-represented in the sample as a whole. Calls of active or inactive are those of the source. No stated cut-off is given here; in the data, active means growth inhibition above about 70%; inactive means the rest.

Assays:
[1] = NCI Yeast Anticancer Drug Screen. Data for the mec2-1 strain (AID 157); conditions: S. cerevisiae mec2-1 strain, hits give high values
Method in brief: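 Each compound was tested on mec2-1 yeast, a strain altered in DNA damage repair or cell cycle control. Growth inhibition is reported relative to vehicle.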

[2] = NCI Yeast Anticancer Drug Screen. Data for the rad14 strain (AID 159);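 further: 0% = growth of vehicle-treated control cultures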; conditions: S. cerevisiae rad14 strain growth inhibition, hits give high values
Method in brief: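 Yeast cells carrying a defined DNA-repair defect were exposed to compounds, and growth inhibition was calculated relative to vehicle-treated control cultures.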

[3] = NCI Yeast Anticancer Drug Screen. Data for the sgs1 mgt1 strain (AID 161);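 further: 0% = growth of cultures given vehicle only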; conditions: S. cerevisiae sgs1 mgt1 strain, hits give high values
Method in brief: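 Test agents were incubated with a DNA-repair-mutant yeast strain. Growth was then read and compared against vehicle-treated controls.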

[4] = NCI Yeast Anticancer Drug Screen. Data for the CLN2oe strain (AID 163);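 further: 0% = growth of vehicle-only control cultures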; conditions: S. cerevisiae CLN2oe strain, hits give high values
Method in brief: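 First, the altered yeast strain was treated with each compound; second, its growth was measured; finally, inhibition was derived by comparison with vehicle controls.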

[5] = NCI Yeast Anticancer Drug Screen. Data for the cln2 rad14 strain (AID 165);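 further: 0% = growth equal to vehicle treated cultures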; conditions: S. cerevisiae cln2 rad14 strain, hits give high values
Method in brief: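 Test compounds were added to cln2 rad14 yeast cultures; inhibition of growth was then determined by comparison with vehicle treatment.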

[6] = NCI Yeast Anticancer Drug Screen. Data for the bub3 strain (AID 167); conditions: S. cerevisiae bub3 mutant strain, hits give high values
Method in brief: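 Compounds were applied to a genetically altered yeast strain carrying a cell-cycle control defect. Growth inhibition was scored against vehicle-treated controls.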

[7] = NCI Yeast Anticancer Drug Screen. Data for the mlh1 strain (AID 171);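 further: 0% = growth of vehicle-treated control cultures of the same strain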; conditions: S. cerevisiae mlh1 strain growth inhibition, hits give high values
Method in brief: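 Inhibition values reflect reduced yeast growth in the presence of compound, referenced to vehicle controls, using a strain chosen for its alteration in DNA repair or cell cycle control.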

[8] = NCI Yeast Anticancer Drug Screen. Data for the mlh1 rad18 strain (AID 175); conditions: S. cerevisiae mlh1 rad18 strain growth inhibition, hits give high values
Method in brief: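 Inhibition values reflect reduced growth of mutant yeast versus vehicle-treated controls following compound exposure; the mutations affect DNA damage repair.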

[9] = NCI Yeast Anticancer Drug Screen. Data for the rad18 strain (AID 177); conditions: S. cerevisiae rad18 mutant growth inhibition, hits give high values
Method in brief: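 Steps: expose repair-mutant yeast to compound; measure growth; express as inhibition relative to vehicle control.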

[10] = at 5.0 µM (retest, dose inferred, filed as 0.5)
[11] = at 50.0 µM (retest, dose inferred, filed as 5.0)

Measured: growth inhibition

BrC1C2CCC3OC3C12 (stereo not drawn)
inactive: [1]; [10] 28% | [2]; at 1.2 µM 0% | [2]; at 3.7 µM 3% | [3]; [10] 65% | [4]; at 1.2 µM 2% | [4]; at 3.7 µM -3% | [4]; at 11.0 µM 53% | [5]; [10] 8% | [6]; at 1.2 µM -4% | [6]; at 3.7 µM -5% | [6]; [10] 2% | [6]; at 11.0 µM 42% | [7]; at 1.2 µM -1% | [7]; at 3.7 µM 4% | [9]; at 1.2 µM 1% | [9]; at 3.7 µM 7%
active: [1]; at 11.0 µM 93% | [1]; at 33.0 µM 99% | [1]; [11] 100% | [1]; at 50.0 µM 99.7% | [1]; at 100.0 µM 99% | [2]; at 11.0 µM 98% | [2]; at 33.0 µM 99% | [2]; at 100.0 µM 99% | [3]; [11] 100% | [3]; at 50.0 µM 99.5% | [4]; at 33.0 µM 99% | [4]; at 100.0 µM 99% | [5]; [11] 99% | [5]; at 50.0 µM 99% | [6]; at 33.0 µM 99% | [6]; [11] 100% | [6]; at 50.0 µM 99.3% | [6]; at 100.0 µM 99% | [7]; at 11.0 µM 86% | [7]; at 33.0 µM 99% | [7]; at 100.0 µM 99% | [8]; [10] 74% | [8]; [11] 99% | [8]; at 50.0 µM 99.5% | [9]; at 11.0 µM 95% | [9]; at 33.0 µM 98% | [9]; at 100.0 µM 99%
